Source: PubChem
A350 autofl: compounds fluorescent in Alexa 350 spectral region | Compound autofluorescence, 340/450 nm, Alexa 350 dye-equivalents; stronger effect = higher value | 11% of 59,000 active | AID 590 | max dye-equivalent concentration, M; in the data active = max dye-equivalent concentration above about 10 nM; inconclusive = mostly about 1.1 nM to 9.6 nM
4MU fluor: 4-MU region autofluorescence. max dye-equivalent concentration, M. compound autofluorescence, 340/450 nm, 4-MU equivalents; stronger effect = higher value. 11% of 59,000 active; in the data active = max dye-equivalent concentration above about 10 nM; inconclusive = mostly about 1.1 nM to 9.6 nM
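Compounds in 100 mM Tris, pH 8.0, sat 15 min at room temperature before fluorescence was read at 340 nm excitation/450 nm emission; a per-plate six-point 4-MU standard curve converted signals to dye-equivalent concentration at each compound concentration.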
CRE-bla Fsk: CRE-bla signaling modulation under forskolin stimulation. CHO CRE-bla reporter (cAMP response element driving beta-lactamase), forskolin EC10, beta-lactamase ratio. Potency, µM (doses to about 38.2 µM), without a hit: at the highest dose activity change, negative = inhibition, usual class: activators. 2.5% of 71,000 active; active = well fitted activation curve with a large enough effect in the signal ratio, with a control signal flat, not every such curve was filed as active; inconclusive = small, poorly fitted or top-dose-only effect, or effect the other way, or a change in a side signal; the % refers to the signal ratio; also: potency is read from the fitted curve at half-maximal effect; % of control where 0% means no effect
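Using CellSensor CRE-bla CHO cells in Opti-MEM with 0.5% dialyzed FBS, compounds were titrated with EC10 NKH 477 for 3 h at 37 °C. CCF4 ratio (460/530 nm) gave %Activity; AC50 derived.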
HADH2 inh: blocks human hydroxyacyl-CoA dehydrogenase type II; Q99714; 3.4% of 73,000 active; recombinant HADH2, NADH fluorescence, beta-hydroxybutyryl-CoA; AID 886; Potency, µM (doses to about 57.1 µM), without a hit: top-dose activity change, negative = inhibition, actives largely listed as inhibitors; also: potency is read from the fitted curve at half-maximal effect; % is scaled to controls: 0 for no effect and ±100 for the full control effect; nearly all actives have a fitted effect of over 60% in size
Target sequence (Q99714 whole entry, looked up, one chain of several): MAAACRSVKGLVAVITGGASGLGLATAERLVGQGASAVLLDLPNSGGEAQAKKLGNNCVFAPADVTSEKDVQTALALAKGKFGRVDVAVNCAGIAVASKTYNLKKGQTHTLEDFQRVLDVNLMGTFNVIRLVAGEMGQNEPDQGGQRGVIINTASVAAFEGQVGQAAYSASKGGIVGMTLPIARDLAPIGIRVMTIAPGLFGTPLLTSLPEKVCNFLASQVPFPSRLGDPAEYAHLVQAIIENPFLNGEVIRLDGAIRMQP
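Read-out: 360 nm excitation, 450 nm emission, kinetic over 4 min. Conditions: His-tagged human HADH2 20 nM, pH 9.0 Tris with Tween-20, 1 mM NAD+, 90 uM beta-hydroxybutyryl-CoA.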
AID923: qHTS Assay for Allosteric/Competitive Inhibitors of Caspase-1: Spectroscopic Profiling in AFC Spectral Region; 1.1% of 75,000 active; compound fluorescence, AFC spectral region (405/520 nm); Potency, µM (top dose mostly 57.5 µM), inactives show top-dose fluorescence increase, most hits filed as activators; also: potency is read from the fitted curve at half-maximal effect; 0% is about no effect
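Baseline compound fluorescence (AFC region, 405 nm ex/520 nm em) taken from the intercept of kinetic reads with 50 nM caspase-1 and 5 uM Ac-WEHD-AFC; normalized to an on-plate AFC standard curve; compounds titrated up to 57 uM.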
HSD17B inh: blocks hydroxysteroid 17-beta dehydrogenase activity; Q99714; recombinant HSD17B10, NADH fluorescence kinetic; Potency, µM (doses to about 57.1 µM), inactives show at the highest dose activity change, negative = inhibition, actives largely listed as inhibitors; 7.6% of 75,000 active; AID 893;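 also: the protocol describes HADH2 (HSD17B10) and not the HSD17B4 of the title; potency is read from the fitted curve at half-maximal effect; % is scaled to controls: 0 for no effect and ±100 for the full control effect; nearly all actives have a fitted effect of over 70% in size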
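His-tagged E. coli-expressed HADH2 at 20 nM in 100 mM Tris-HCl pH 9.0 with 0.01 % Tween-20, preincubated 15 min with compound at room temperature. Reaction with 1 mM NAD+ and 90 uM beta-hydroxybutyryl coenzyme A; NADH fluorescence (360/450 nm) read kinetically over 4 min, last minus first point.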
* marks the source's active call; other numbers are inactive results; [ ] = another dose, or the depositor's remark. Compounds with a hit are over-represented: about 14% of the library has one in this group of screens. Unless noted, calls follow the shape of the dose curve; as a rule, active = well fitted curve in the direction sought with a large enough effect; inconclusive = small, poorly fitted or top-dose-only effect, or another doubt; inactive = no such curve, though single readings can be large; an effect the other way counts as inactive or inconclusive.

How did COC(=O)c1ccc(C(NC(=O)OCc2ccccc2)/C(=C/[C@@H](C)C(=O)NCCc2c[nH]c3ccccc23)c2cccnc2)cc1 (stereo partly specified) do in these assays?
CRE-bla Fsk: -17%; HADH2 inh: 12%; AID923: 2%; HSD17B inh: 2%

What do the screens show for `COC(=O)c1cc(OC)c(OC)cc1N`?
A350 autofl: 1.4e-08M*; 4MU fluor: 1.2e-08M*

What do the screens show for `N[C@@H](C(=O)O)c1ccc(O)c(C(=O)O)c1`?
CRE-bla Fsk: -13%; HADH2 inh: 40µM*; AID923: -2%; HSD17B inh: 20µM*

What do the screens show for `CC(=O)Nc1cccc(C(=O)Nc2ccccc2C(=O)O)c1`?
A350 autofl: inactive; 4MU fluor: inactive; CRE-bla Fsk: -2%; HADH2 inh: -7%; AID923: -1%; HSD17B inh: 3%

What do the screens show for `CCN1C(=O)[C@H]2[C@H]3[C@H](O)[C@H](O)C/C(=N/O[C@@H](C)CN4CCCCc5nc(C)c(C)cc54)[C@@H]3CC[C@@H]2C1=O`?
HADH2 inh: 8%[11.4 µM]; AID923: 1%[11.5 µM]; HSD17B inh: 3%[11.4 µM]

Results for O=C(O)CSc1nnc(Cn2nnc3ccccc32)n1CCc1ccccc1 ?
A350 autofl: inconclusive; 4MU fluor: inconclusive; CRE-bla Fsk: 7.9µM*; HADH2 inh: 26%; AID923: -1%; HSD17B inh: inconclusive

Results for CN(C)c1ccc(-c2nn3c(-c4ccc(Cl)cc4)nnc3s2)cc1 ?
A350 autofl: 2.4e-08M*; 4MU fluor: 2e-08M*

What do the screens show for `CC(C)OC(=O)CSc1nc(N)c(C#N)c(-c2cccs2)c1C#N`?
CRE-bla Fsk: inconclusive; HADH2 inh: inconclusive; AID923: 0%; HSD17B inh: inconclusive

What do the screens show for `CCC(C)(C)N1CC(=O)N(Cc2ccccc2)C(c2ccc(OC)cc2)C1=O` (stereo unspecified)?
A350 autofl: 1.6e-07M*; 4MU fluor: 1.7e-07M*; CRE-bla Fsk: 0%; HADH2 inh: -13%; AID923: 2%; HSD17B inh: inconclusive

How did Cn1nc(-c2ccc(Cl)cc2)c2cc(C(=O)NC3CC3)sc21 do in these assays?
CRE-bla Fsk: inconclusive; HADH2 inh: 4%; AID923: -3%; HSD17B inh: -15%

How did CCCn1c(C)nc2c(NC(C)CCCN(CC)CC)nc(C)nc21 (stereo unspecified) do in these assays?
CRE-bla Fsk: 6%; HADH2 inh: 4%; AID923: -2%; HSD17B inh: 2%

Results for COC(=O)N1[C@H](C)C=C[C@]1(Cc1ccccc1)C(=O)NCc1ccc(N(C)C)cc1 ?
CRE-bla Fsk: -16%; HADH2 inh: -3%; AID923: -2%; HSD17B inh: 1%

What do the screens show for `O=S(=O)(O)[C@@H](c1ccccc1)[C@@H](O)c1ccccc1`?
A350 autofl: inactive; 4MU fluor: inactive; CRE-bla Fsk: 5%[7.6 µM]; HADH2 inh: 3%[11.4 µM]; AID923: 2%[11.5 µM]; HSD17B inh: 6%[11.4 µM]

How did O=C(O)CCCNS(=O)(=O)c1ccc(NCc2ccccc2)c(C(=O)O)c1 do in these assays?
A350 autofl: 2.7e-08M*; 4MU fluor: 2e-08M*; CRE-bla Fsk: -4%; HADH2 inh: -1%; AID923: 3%; HSD17B inh: inconclusive

What do the screens show for `Cc1cc(N2CCCC2)n2nc(C)nc2n1`?
CRE-bla Fsk: 13µM*; HADH2 inh: 5%; AID923: -2%; HSD17B inh: 5%

What do the screens show for `CCOc1ccc2nc(SCc3ccc(C(=O)OC)o3)[nH]c2c1`?
A350 autofl: inactive; 4MU fluor: inactive; CRE-bla Fsk: inconclusive; HADH2 inh: -1%; AID923: 0%; HSD17B inh: 5%

What do the screens show for `CON`?
AID923: -2%; HSD17B inh: 2%

How did COCC(=O)Nc1nc2ccc(C)cc2s1 do in these assays?
A350 autofl: inactive; 4MU fluor: inactive; CRE-bla Fsk: inconclusive; HADH2 inh: 1%; AID923: 0%; HSD17B inh: 4%

How did Cc1ccc([N+](=O)[O-])c(C)c1 do in these assays?
CRE-bla Fsk: -3%; HADH2 inh: -4%; AID923: 3%; HSD17B inh: -1%

What do the screens show for `CCC(=O)c1cc2c(cc1NC(=O)c1ccc(C)cc1)OCCO2`?
A350 autofl: 1.7e-07M*; 4MU fluor: 1.5e-07M*; CRE-bla Fsk: 4%; HADH2 inh: -10%; AID923: -2%; HSD17B inh: -2%

Results for CC(=O)OC[C@@H]1O[C@@H](O/N=C2/C[C@@H](O)[C@@H](O)[C@@H]3[C@@H]4C(=O)N(Cc5ccc6c(c5)OCO6)C(=O)[C@H]4CC[C@H]23)[C@H](OC(C)=O)[C@H](OC(C)=O)[C@@H]1OC(C)=O ?
HADH2 inh: -5%[11.4 µM]; AID923: -1%[11.5 µM]; HSD17B inh: 0%[11.4 µM]

Results for Nn1c(SCC(=O)NC2CCCCC2)nnc1-c1ccccc1 ?
A350 autofl: 9.3e-08M*; 4MU fluor: 1.2e-07M*; CRE-bla Fsk: -1%; HADH2 inh: -1%; AID923: 1%; HSD17B inh: 32%

Results for Cc1occc1C(=O)Nc1sc2c(c1C(N)=O)CCCCC2 ?
A350 autofl: 2.9e-08M*; 4MU fluor: 2.3e-08M*; CRE-bla Fsk: inconclusive; HADH2 inh: inconclusive; AID923: 1%; HSD17B inh: inconclusive

Results for COCCn1c(SCC(=O)N(C(C)C)C(C)C)nnc1-c1cc2ccccc2cc1O ?
A350 autofl: 1e-08M*; 4MU fluor: inconclusive; CRE-bla Fsk: 8%; HADH2 inh: 4%; AID923: -1%; HSD17B inh: -10%
